Experimental data from PubChem BioAssay.
Calls of active or inactive are those of the source.

How the values were obtained:
[1] = binders of probe aFSTL3 on microarray, primary screen, stem cell growth factor project, biochemical, small-molecule microarray, fluorescence 635/667 (AID 1064); conditions: higher = more signal;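 also: measures binding of the biotinylated anti-FSTL3 antibody to printed compounds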
[2] = binders from COS7 lysate, DM2A8 probe, primary screen, torsin A project, cell lysate, small-molecule microarray, fluorescence 635/667 (AID 1065); conditions: higher = more signal, COS7 lysate expressing mutant human TOR1A
[3] = binders of probe aFGF2 on microarray, primary screen, stem cell growth factor project, biochemical, small-molecule microarray, fluorescence 635/667 (AID 1067); conditions: higher = more signal;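 also: measures binding of biotinylated aFGF2 protein to printed compounds on slides; z-score merges feature fluorescence and signal-to-noise across triplicate slides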
[4] = binders of probe aFGF10 on microarray, primary screen, stem cell growth factor project, biochemical, small-molecule microarray, fluorescence 635/667 (AID 1071); conditions: higher = more signal;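 also: score merges 667 nm spot intensity and signal to noise from triplicate slides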
[5] = target: Neurogenic locus notch homolog protein 2 (Homo sapiens) (UniProt Q04721); experiment: Notch2 binders on small-molecule microarrays, primary screen, biochemical, small-molecule microarray, 635 nm fluorescence, stem cell growth factors (AID 1073); conditions: Notch2 binding, higher = more signal
[6] = target: Pro-neuregulin-1, membrane-bound isoform (Homo sapiens) (UniProt Q02297); experiment: NRG1 binders on small-molecule microarrays, primary screen, psychiatric disease protein project, biochemical, small-molecule microarray, fluorescence 635/667 (AID 1075); conditions: NRG1 binding, 635 nm fluorescence, higher = more signal;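 also: score combines 667 nm spot fluorescence with signal to noise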
Sequence of Pro-neuregulin-1, membrane-bound isoform (Homo sapiens) (Q02297 whole entry, looked up, the tested form may be a part, canonical isoform): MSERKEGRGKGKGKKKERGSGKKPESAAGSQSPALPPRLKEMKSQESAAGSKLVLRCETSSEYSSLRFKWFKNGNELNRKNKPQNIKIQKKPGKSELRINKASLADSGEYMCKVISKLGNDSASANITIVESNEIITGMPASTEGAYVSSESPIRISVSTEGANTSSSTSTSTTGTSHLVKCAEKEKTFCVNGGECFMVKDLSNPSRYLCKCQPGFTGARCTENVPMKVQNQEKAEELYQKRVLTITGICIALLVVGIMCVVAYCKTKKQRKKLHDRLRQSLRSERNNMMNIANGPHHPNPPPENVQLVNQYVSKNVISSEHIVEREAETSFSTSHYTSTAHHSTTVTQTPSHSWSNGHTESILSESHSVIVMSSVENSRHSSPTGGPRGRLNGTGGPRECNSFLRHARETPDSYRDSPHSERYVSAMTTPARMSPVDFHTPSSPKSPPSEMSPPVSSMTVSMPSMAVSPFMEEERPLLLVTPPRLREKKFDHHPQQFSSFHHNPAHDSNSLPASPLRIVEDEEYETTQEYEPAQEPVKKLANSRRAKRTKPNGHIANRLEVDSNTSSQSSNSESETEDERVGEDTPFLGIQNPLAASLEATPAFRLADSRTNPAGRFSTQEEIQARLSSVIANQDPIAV

[7] = tested on: Neuregulin-1 EGF-like domain; experiment: binders of neuregulin-1 EGF-like domain, primary screen, biochemical, small-molecule microarray, 635 nm fluorescence (AID 1081); conditions: small-molecule microarray binding, higher = more signal;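 also: binding of the protein to compounds printed on small-molecule microarray slides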
[8] = FRG1 promoter luciferase signal modulators, primary screen, FRG1 inhibition for FSHD, cell-based, C2C12 myotubes, firefly/Renilla luciferase, luminescence (AID 1084); conditions: higher = more signal, called active from +8 up or from −8 down
[9] = binders of probe aFST on microarray, primary screen, stem cell growth factor project, biochemical, small-molecule microarray, fluorescence 635/667 (AID 1086); conditions: higher = more signal;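 also: score merges 667 nm fluorescence with signal-to-noise of each printed compound spot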
[10] = binders of probe aHhip on microarray, primary screen, stem cell growth factor project, biochemical, small-molecule microarray, fluorescence 635/667 (AID 1087); conditions: higher = more signal;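 also: score merges spot fluorescence at 667nm with spot signal to noise ratio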
[11] = tested on: PRMT1 (protein arginine N-methyltransferase 1); experiment: PRMT1 binders on small-molecule microarrays, primary screen, biochemical, small-molecule microarray, 635 nm fluorescence (AID 1088); conditions: small-molecule microarray binding, higher = more signal;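 also: binding of Prmt1 protein to compounds spotted on small-molecule microarray slides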
[12] = yeast growth modulation, basal conditions, primary screen, YJM789 clinical isolate, OD600, 24 h (AID 1089);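 also: growth of clinical yeast isolate S. cerevisiae YJM 789 seeded 1000 cells per well; test concentration not given here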; conditions: S. cerevisiae YJM789 growth, higher = more signal, called active from +8 up or from −8 down
[13] = fission yeast growth modulation, primary screen, strain 972, OD600, 24 h, no modulator (AID 1090);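 also: basal condition with compound alone and no growth modifier present; test concentration not given here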; conditions: S. pombe 972 growth, higher = more signal, called active from +8 up or from −8 down
[14] = S. cerevisiae growth modulation with rapamycin, primary screen, strain BY4716, OD600, 96 h (AID 1091); conditions: higher = more signal, called active from +8 up or from −8 down; also: test concentration not given here
[15] = target: Torsin-1A-interacting protein 2 (Homo sapiens) (UniProt Q8NFQ8); experiment: LULL1 binders on small-molecule microarray, primary screen, cell lysate, human LULL1 lysate, 635/667 nm fluorescence (AID 1092); conditions: hLULL1 lysate binding, 635 nm fluorescence, higher = more signal;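 also: probe is lysate of COS7 cells overexpressing human LULL1; score merges per-feature 667 nm fluorescence with signal-to-noise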
Sequence of Torsin-1A-interacting protein 2 (Homo sapiens) (Q8NFQ8 whole entry, looked up): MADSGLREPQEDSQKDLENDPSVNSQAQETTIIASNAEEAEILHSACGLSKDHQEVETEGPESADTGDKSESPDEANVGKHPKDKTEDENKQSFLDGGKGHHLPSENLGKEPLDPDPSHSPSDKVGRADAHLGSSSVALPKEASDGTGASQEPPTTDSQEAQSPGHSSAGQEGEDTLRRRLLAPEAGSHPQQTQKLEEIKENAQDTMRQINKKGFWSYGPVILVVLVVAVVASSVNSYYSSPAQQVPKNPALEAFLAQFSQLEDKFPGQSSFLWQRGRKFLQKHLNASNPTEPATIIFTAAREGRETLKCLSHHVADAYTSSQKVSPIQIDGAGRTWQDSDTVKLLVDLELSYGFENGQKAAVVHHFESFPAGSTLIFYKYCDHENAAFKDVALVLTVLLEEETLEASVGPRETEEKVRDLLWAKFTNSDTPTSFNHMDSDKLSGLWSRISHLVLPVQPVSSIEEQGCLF

[16] = E. coli growth modulation, two-sided OD650, primary screen, E. coli filamentation project, strain DRC41, 24 h (AID 1093); conditions: OD650, 24 h, higher = more signal, called active from +8 up or from −8 down;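 also: MC1000 strain lacking acrAB efflux and sulA so SOS filamentation is blocked; test concentration not given here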
[17] = small-molecule microarray binders of probe aLefty2, primary screen, biochemical, biotinylated probe, 635/667 nm fluorescence (AID 1094); conditions: higher = more signal;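 also: score merges spot fluorescence near 667 nm with spot signal-to-noise ratio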
[18] = tested on: Noggin (protein binding on small-molecule microarray); experiment: Noggin binders on small-molecule microarray, primary screen, biochemical, 635/667 nm fluorescence (AID 1095); conditions: 635 nm fluorescence, higher = more signal;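 also: score merges 667 nm feature fluorescence with signal to noise over triplicate slides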
[19] = target: Neurogenic locus notch homolog protein 3 (Homo sapiens) (UniProt Q9UM47); experiment: NOTCH3 binders on small-molecule microarray, primary screen, biochemical, 635/667 nm fluorescence (AID 1096); conditions: NOTCH3 binding, 635 nm fluorescence, higher = more signal
Sequence of Neurogenic locus notch homolog protein 3 (Homo sapiens) (Q9UM47 whole entry, looked up): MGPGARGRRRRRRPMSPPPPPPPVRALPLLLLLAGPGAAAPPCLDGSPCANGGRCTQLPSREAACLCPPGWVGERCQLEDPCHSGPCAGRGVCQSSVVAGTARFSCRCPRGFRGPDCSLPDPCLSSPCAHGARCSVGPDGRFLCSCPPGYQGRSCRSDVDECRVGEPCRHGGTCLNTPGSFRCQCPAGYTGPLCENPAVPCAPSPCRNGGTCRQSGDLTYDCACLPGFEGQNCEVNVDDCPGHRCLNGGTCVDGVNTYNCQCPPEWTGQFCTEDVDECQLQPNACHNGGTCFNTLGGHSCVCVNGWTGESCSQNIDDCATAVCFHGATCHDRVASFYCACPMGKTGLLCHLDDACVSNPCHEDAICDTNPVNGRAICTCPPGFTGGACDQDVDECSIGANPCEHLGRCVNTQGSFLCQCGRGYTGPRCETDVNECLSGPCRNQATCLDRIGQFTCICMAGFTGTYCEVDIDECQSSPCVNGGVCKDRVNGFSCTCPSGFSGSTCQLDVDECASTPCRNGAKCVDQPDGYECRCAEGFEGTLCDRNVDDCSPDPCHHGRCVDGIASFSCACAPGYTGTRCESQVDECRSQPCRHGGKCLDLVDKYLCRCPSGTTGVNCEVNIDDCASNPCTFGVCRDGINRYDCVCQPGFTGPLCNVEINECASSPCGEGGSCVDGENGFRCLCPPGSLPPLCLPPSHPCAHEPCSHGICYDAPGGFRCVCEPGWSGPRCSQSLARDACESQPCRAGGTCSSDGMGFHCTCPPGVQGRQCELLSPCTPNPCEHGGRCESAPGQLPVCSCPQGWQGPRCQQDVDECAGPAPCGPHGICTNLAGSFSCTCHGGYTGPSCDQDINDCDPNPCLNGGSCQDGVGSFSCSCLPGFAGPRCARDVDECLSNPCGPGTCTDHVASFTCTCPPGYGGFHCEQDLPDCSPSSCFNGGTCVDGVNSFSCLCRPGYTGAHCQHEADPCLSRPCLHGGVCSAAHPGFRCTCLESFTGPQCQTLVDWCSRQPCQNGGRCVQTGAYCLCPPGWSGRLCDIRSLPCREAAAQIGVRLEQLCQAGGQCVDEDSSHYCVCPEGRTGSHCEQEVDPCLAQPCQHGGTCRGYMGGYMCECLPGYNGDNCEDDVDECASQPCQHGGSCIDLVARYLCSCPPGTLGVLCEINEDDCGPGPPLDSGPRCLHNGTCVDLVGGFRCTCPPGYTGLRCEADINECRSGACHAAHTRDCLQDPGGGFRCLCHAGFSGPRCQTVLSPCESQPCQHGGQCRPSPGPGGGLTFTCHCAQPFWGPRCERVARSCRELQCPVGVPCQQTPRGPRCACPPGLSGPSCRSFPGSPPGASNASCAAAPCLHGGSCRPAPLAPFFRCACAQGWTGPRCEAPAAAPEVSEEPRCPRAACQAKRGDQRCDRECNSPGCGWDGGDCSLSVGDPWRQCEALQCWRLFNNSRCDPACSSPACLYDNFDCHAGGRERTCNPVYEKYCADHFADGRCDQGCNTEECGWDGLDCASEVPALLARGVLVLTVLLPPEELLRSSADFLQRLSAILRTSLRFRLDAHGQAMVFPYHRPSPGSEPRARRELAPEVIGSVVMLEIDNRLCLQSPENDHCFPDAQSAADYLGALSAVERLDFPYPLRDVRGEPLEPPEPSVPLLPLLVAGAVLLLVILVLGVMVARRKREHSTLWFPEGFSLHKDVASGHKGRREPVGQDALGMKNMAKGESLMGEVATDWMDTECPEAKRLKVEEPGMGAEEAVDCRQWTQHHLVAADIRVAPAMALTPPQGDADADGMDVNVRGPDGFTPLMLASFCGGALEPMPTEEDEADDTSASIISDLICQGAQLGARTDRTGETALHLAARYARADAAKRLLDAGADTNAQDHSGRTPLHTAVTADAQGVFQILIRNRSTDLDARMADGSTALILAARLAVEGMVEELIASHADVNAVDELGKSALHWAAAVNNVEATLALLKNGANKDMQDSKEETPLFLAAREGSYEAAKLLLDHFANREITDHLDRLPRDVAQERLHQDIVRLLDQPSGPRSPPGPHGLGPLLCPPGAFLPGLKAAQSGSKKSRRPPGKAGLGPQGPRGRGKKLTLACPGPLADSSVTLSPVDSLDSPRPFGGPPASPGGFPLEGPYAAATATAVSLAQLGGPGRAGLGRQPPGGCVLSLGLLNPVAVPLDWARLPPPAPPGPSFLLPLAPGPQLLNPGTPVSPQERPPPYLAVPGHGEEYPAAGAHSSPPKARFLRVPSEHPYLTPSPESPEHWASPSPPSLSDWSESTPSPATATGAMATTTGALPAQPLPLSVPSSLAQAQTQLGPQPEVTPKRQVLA

[20] = small-molecule microarray binders of probe aEGFR, primary screen, biochemical, biotinylated probe, 635/667 nm fluorescence (AID 1097); conditions: higher = more signal;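 also: probe is a biotinylated anti-EGFR antibody binding compounds printed on slides; score combines fluorescence near 667 nm and signal to noise of each spot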

Row | Structure (SMILES) | composite z-score [1] | composite z-score [2] | composite z-score [3] | composite z-score [4] | composite z-score [5] | composite z-score [6] | composite z-score [7] | z-score [8] | composite z-score [9] | composite z-score [10] | composite z-score [11] | z-score [12] | z-score [13] | z-score [14] | composite z-score [15] | z-score [16] | composite z-score [17] | composite z-score [18] | composite z-score [19] | composite z-score [20]
1 | C=CCN1C(=O)[C@@]2(O[C@@H](CCO)[C@H]([Si](C)(C)c3ccc(OC)cc3)[C@H]2C)c2cc(N(C=O)c3ccccc3)ccc21 | 0.156 | 0.24 | -0.125 | 0.461 | 0.555 | 0.657 | 0.904 | -1.06 (inactive) | 0.143 | 0.154 | 1.11 | 0.551 (inactive) | -0.67 (inactive) | 21 (active) | 0.586 | 1.85 (inactive) | 0.0183 | 0.366 | 0.259 | -0.0304
2 | COc1ccc(C(=O)Nc2cccc(CN3C(=O)[C@@]4(O[C@@H](CCO)[C@H]([Si](C)(C)c5ccc(OC)cc5)[C@H]4C)c4ccccc43)c2)cc1 | 0.457 | -0.0176 | -0.0784 | 0.19 | 0.0782 | -0.0498 | 0.984 | -3.53 (inactive) | 0.0018 | -0.216 | 0.95 | 0.324 (inactive) | -9.44 (active) | 0.2 (inactive) | 1.35 | 1.68 (inactive) | 0.0005 | 0.297 | 0.0772 | -0.155
3 | CC(C)CCC[C@@H](C)[C@H]1CC[C@@]2(C)C3=C(CC[C@]12C)[C@@]1(C)CC[C@H](OC(=O)CCl)C(C)(C)C1CC3 (stereo not given in full) | -0.503 | 0.331 | -0.0787 | 0.422 | 0.753 | 0.0429 | 0.59 | -0.0513 (inactive) | 0.104 | -0.0237 | -0.132 | -0.0688 (inactive) | -0.178 (inactive) | -0.208 (inactive) | 0.424 | 3.26 (inactive) | -0.145 | 0.44 | 0.847 | 0.0143
4 | CC(C)[Si](C#C[Si](C(C)C)(C(C)C)C(C)C)(O[C@H](C)c1cn([C@H](C)c2ccccc2)nn1)C(C)C | -0.248 | 0.15 | -0.0402 | 0.357 | 0.814 | 0.3 | 0.528 | -1.64 (inactive) | 0.25 | -0.132 | 1.18 | -1.22 (inactive) | -2.35 (inactive) | -1.4 (inactive) | 1.11 | 0.723 (inactive) | 0.0137 | 0.5 | 0.987 | -0.0525
5 | O=C(O)[C@H]1C[C@H]2C(=O)N[C@@H](Cc3ccccc3)C(=O)N2[C@H]1c1ccc(O)cc1 | 1.01 | 0.419 | -0.0943 | -0.769 | -1.42 | 0.511 | 1.24 | 1.02 (inactive) | 0.16 | -0.136 | 1.32 | -0.261 (inactive) | -0.784 (inactive) | -0.322 (inactive) | 2.54 | 0.906 (inactive) | -0.0572 | 0.108 | 0.321 | 0.064
6 | C=C(CCCC)/C(=C/C[C@@H](OC(=O)c1ccncc1)c1ccc(OCCO)cc1)c1cnc2ccccc2c1 | 0.201 | 0.379 | 0.0166 | 1.19 | 1.48 | 0.227 | 0.841 | -0.723 (inactive) | 0.265 | -0.176 | 1.52 | 0.594 (inactive) | -1.59 (inactive) | 0.524 (inactive) | 0.447 | 1.48 (inactive) | -0.0523 | 1.72 | 1.06 | -0.0243
7 | COCCOC(=O)N1C(=O)[C@@]2(c3cc(C#CCNC(N)=O)ccc31)[C@H](C(=O)NC[C@H](O)c1ccccc1)[C@H]1C(=O)O[C@H](c3ccccc3)[C@H](c3ccccc3)N1[C@@H]2c1ccc(O)cc1 | 0.464 | 0.256 | -0.031 | 0.462 | -0.26 | 0.8 | 0.442 | 0.803 (inactive) | 0.24 | -0.191 | 1.54 | -0.124 (inactive) | -2.42 (inactive) | 0.893 (inactive) | 1.5 | 2 (inactive) | -0.104 | 0.737 | 0.698 | -0.132
8 | CC(CO)N1C(=O)[C@@H]2C3C(=O)OCCC/C=C\[C@H]3OC23C=CCN(Cc2ccccc2)C(=O)[C@@H]13 (stereo not given in full) | 0.418 | -0.338 | -0.143 | -0.486 | -0.847 | -0.512 | 0.18 | 0.227 (inactive) | -0.0745 | -0.0239 | 0.432 | -0.537 (inactive) | -2.16 (inactive) | -0.875 (inactive) | -0.0166 | 2.31 (inactive) | -0.16 | -0.545 | -0.505 | -0.186
9 | O=C(N1CCCCC1)[C@@]1(Cc2ccccc2)N=C(c2ccc(OCCCO)cc2)O[C@H]1c1ccccc1 | 0.994 | 2 | 0.103 | 0.235 | 1.58 | 1.05 | 1.02 | -3.21 (inactive) | 1.52 | -0.146 | 1.18 | -0.997 (inactive) | -2.65 (inactive) | 4.43 (inactive) | 2.99 | 0.668 (inactive) | 0.429 | 0.368 | 0.966 | 0.293
10 | Cc1ccc(N2C(=O)c3ccccc3[C@](C)(C(=O)NC3CC3)[C@@H]2c2ccc(CO)cc2)nc1 | 0.879 | -0.241 | -0.0948 | -0.325 | -0.344 | -0.474 | -0.0515 | 0.843 (inactive) | 0.406 | -0.0047 | -0.349 | 0.0474 (inactive) | -0.981 (inactive) | -0.69 (inactive) | 0.244 | 0.949 (inactive) | 0.149 | 0.381 | -0.591 | -0.0564
